# Compound activity from PubChem BioAssay.
# AGP1-GFP MLPCN: alters AGP1-GFP fluorescence in TOR pathway yeast screen; S. cerevisiae AGP1-GFP multiplex flow cytometry, 3 h; GFP as percent of DMSO wells; 320,000 compounds, 0.02% hits; GFP response vs DMSO, % at 10 µM; AID 2066;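 active = GFP response relative to DMSO above a set limit, near screen average plus 3 SD, cut at about 150% in these data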;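 also: median GFP channel fluorescence of the gated AGP1 strain per well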
# Efflux pump mplx: inhibitors of Candida antifungal efflux pumps expressed in yeast | S. cerevisiae Candida pump triplex, Nile Red efflux | inhibition, % at 10 µM | 330,000 compounds, 0.44% hits | AID 485275;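 active = plate passing quality check with inhibition over a set limit, or well fluorescence over plate mean plus 4 SD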;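 also: Nile Red retained in pooled yeast measured as flow cytometry median fluorescence; 0% = buffer negative control and 100% = Enniatin B positive control; higher means more Nile Red kept so more efflux inhibition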
# RPL19A TOR yeast: yeast TOR pathway RPL19A-GFP modulation | AID 2025 | percent response vs DMSO, % at 10 µM | S. cerevisiae RPL19A-GFP strain, flow cytometry, 3 h; active compounds read low | 330,000 compounds, 0.3% hits;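 active = percent response vs DMSO below 50%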;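 also: median channel GFP fluorescence of the barcoded RPL19A-GFP strain; ratio of sample median GFP to plate DMSO average so 100% = DMSO; lower means less RPL19A-GFP as with rapamycin TOR inhibition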
# CIT2 TOR yeast: alters CIT2-GFP fluorescence in TOR pathway yeast screen | S. cerevisiae CIT2-GFP strain, flow cytometry, 3 h; 100 means same as DMSO wells | GFP response vs DMSO, % at 10 µM | 320,000 compounds, 0.065% hits;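 active = GFP response relative to DMSO above a set limit, near the screen mean plus 3 SD, cut at about 150% in these data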;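 also: ratio of well median GFP fluorescence to mean of DMSO wells on the plate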
# MEP2-GFP yeast: modulators of TOR pathway MEP2-GFP in S. cerevisiae; S. cerevisiae MEP2-GFP strain, flow cytometry GFP, 3 h; 100% = DMSO control level; GFP response vs DMSO, % at 10 µM; 330,000 compounds, 0.51% hits; AID 2016;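 active = GFP response versus DMSO above a set limit, roughly screen mean plus 3 SD, cut at about 180% in these data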;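 also: median GFP fluorescence of the barcode-gated MEP2-GFP cells per well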
# LAP4-GFP MLPCN: alters LAP4-GFP fluorescence in TOR pathway yeast screen; S. cerevisiae LAP4-GFP multiplex, flow cytometry GFP, 3 h; median GFP as percent of DMSO wells; GFP response vs DMSO, % at 10 µM; 320,000 compounds, 0.34% hits;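 active = GFP response vs DMSO above a set limit, about the screen mean plus 3 SD, cut at about 150% in these data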
# Yeast cmpd fluor: compound fluorescence in yeast efflux pump counter-screen. shares compounds with Efflux pump mplx. S. cerevisiae AD/pABC3, flow cytometry. fluorescence ratio to DMSO, % at 10 µM. 1,700 compounds, 4% hits. AID 588517;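 active = fluorescence ratio to DMSO above its plate's cutoff, the plate mean ratio plus 5 SD, cut at about 210% in these data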;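 also: unstained yeast with no Nile Red so the signal is compound autofluorescence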
# CaMdr1 efflux inh: inhibitors of Candida albicans Mdr1 efflux pump | shares compounds with Efflux pump mplx | S. cerevisiae AD/CaMDR1, Nile Red efflux, flow cytometry | inhibition, % at 10 µM | 1,700 compounds, 1% hits | AID 588518; in the data active = inhibition above about 26%;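 also: 0% = DMSO vehicle and 100% = reference inhibitor; higher means more Nile Red retained so more efflux inhibition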
# CaCdr2 efflux inh: inhibitors of Candida albicans Cdr2 efflux pump. S. cerevisiae AD/CaCDR2, Nile Red retention, flow cytometry. 1,700 compounds, 4% hits. shares compounds with Efflux pump mplx. AID 588520. Nile Red retention ratio vs DMSO, % at 10 µM; in the data active = Nile Red retention ratio vs DMSO above about 190%;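 also: higher ratio means more blocking of Cdr2 efflux of the dye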
# Cdr1 pump inh: blocks the Candida albicans Cdr1 efflux pump in yeast; shares compounds with Efflux pump mplx; S. cerevisiae AD/CaCDR1, Nile Red efflux, flow cytometry; inhibition, % at 10 µM; 1,700 compounds, 1% hits; AID 588522;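 active = inhibition above the screen-wide mean plus twice its standard deviation, cut at about 32% in these data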
# * = called active by the depositor; nt = no result given. This is a sample that favours compounds with a hit; in the whole collection about 1.3% have one here.
SMILES,AGP1-GFP MLPCN,Efflux pump mplx,RPL19A TOR yeast,CIT2 TOR yeast,MEP2-GFP yeast,LAP4-GFP MLPCN,Yeast cmpd fluor,CaMdr1 efflux inh,CaCdr2 efflux inh,Cdr1 pump inh
O=C(Cc1ccc(Br)cc1)NC1CCCCC1,107,0,109,nt,102,103,nt,nt,nt,nt
CC(C)CCN1C(=O)c2cccc3c(N)ccc(c23)C1=O,89,0.5*,94,84,92,103,335*,0,110,0
CCN(CC)CCNC(=O)C(=O)Nc1ccc2c(c1)N(S(=O)(=O)c1cccs1)CCC2,106,0,100,105,101,98,nt,nt,nt,nt
CN(C)c1ccc(/C=C/c2ccc3ccccc3n2)cc1,82,0,102,84,109,100,nt,nt,nt,nt
COc1ccc(C(C)=O)cc1CSc1nc2cc(C(=O)O)ccc2c(=O)n1Cc1ccccc1,93,5.8*,98,97,103,85,98,0,108,0
Cc1ccc(S(=O)(=O)Nc2ccc(N3CCOCC3)nc2)cc1,104,0,102,nt,102,103,nt,nt,nt,nt
CCCCCCCCCCCCCCCC[n+]1ccc(C(N)=O)cc1,95,2,96,86,96,111,nt,nt,nt,nt
Clc1ccc(-c2nnc(-c3ccccc3)c(N3CCSCC3)n2)cc1,95,0,98,107,96,96,nt,nt,nt,nt
COc1ccccc1CCC(=O)Nc1nccs1,102,0,101,105,99,98,nt,nt,nt,nt
O=C(NNC(=O)c1ncc(Cl)c(Cl)c1Cl)c1ccc(F)cc1,102,0,99,101,102,106,nt,nt,nt,nt
CC(=O)c1c(N2CCOCC2)[nH]c(-c2ccccc2)nc1=S,100,0,99,92,100,100,102,0,101,0
COc1ccc(CNC(=O)c2cc3c(s2)CN(Cc2ccccc2)C3)cc1,104,0.5*,103,102,100,96,99,0,100,0
O=C(O)c1ccccc1NS(=O)(=O)c1cccc2nsnc12,96,0.7*,103,100,108,93,100,0,98,0
O=C(OCC(=O)c1ccccc1Cl)c1cnccn1,97,14*,98,101,94,99,100,0,114,0
COCC(C)NC(=O)CCS(=O)(=O)c1nc(-c2ccc(OC)cc2)cc(C(F)(F)F)n1 (configuration not stated),91,0,89,96,93,88,nt,nt,nt,nt
S=C(Nc1ccccc1Cl)N1CCCCCC1,99,0,100,105,100,93,nt,nt,nt,nt
CCCn1c(SCC(=O)N2CCOCC2)nnc1-c1ccncc1,102,0,101,105,103,99,nt,nt,nt,nt
O=C(COC(=O)c1ccccn1)c1ccc(Br)cc1,98,1.3*,102,80,96,107,100,0,91,0
COc1ccc(-c2nc(Cn3c(SCc4ccc(C)cc4)nc4ccncc43)c(C)o2)cc1OC,90,0.4*,98,89,98,101,103,0,102,0
CCOC(=O)N1CCN(C(=O)c2ccc3c(c2)N(Cc2cc(C)ccc2C)C(=O)c2ccccc2S3=O)CC1 (configuration not stated),104,0,103,112,102,110,nt,nt,nt,nt
